# Results taken from PubChem BioAssay (NCI).
# “And” between values parts separate entries of the source, which are not always exact repeats. Equal values may be shown once. This is part of a sample that, as a whole, favours compounds with a hit. Of some 83,000 tested, about 20% had one in any assay.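 Activity criterion: percent growth below 10, measured after cells in 96-well plates were exposed to a single compound concentration for 48 hours.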 The source made the active and inactive calls.
# Tests used:
# Test in all cases: NCI-60 one-dose screen, 48 h (100 = growth as untreated, 0 = no growth, -100 = all killed)
# Conditions in all cases: 10 µM unless noted
# SK-MEL-2 melanoma = tested on: SK-MEL-2 melanoma
# EKVX NSCLC = tested on: EKVX NSCLC
# SN12C renal = tested on: SN12C renal
# UO-31 renal = tested on: UO-31 renal
# TK-10 renal = tested on: TK-10 renal
# ACHN renal = tested on: ACHN renal
# CAKI-1 renal = tested on: CAKI-1 renal
# A498 renal = tested on: A498 renal
# CCRF-CEM leukemia = tested on: CCRF-CEM leukemia
# MOLT-4 leukemia = tested on: MOLT-4 leukemia
SMILES,growth (SK-MEL-2 melanoma),growth (EKVX NSCLC),growth (SN12C renal),growth (UO-31 renal),growth (TK-10 renal),growth (ACHN renal),growth (CAKI-1 renal),growth (A498 renal),growth (CCRF-CEM leukemia),growth (MOLT-4 leukemia)
Cc1cc(N)c2ccccc2[n+]1CCCCCCCCCC[n+]1c(C)cc(N)c2ccccc21,-23.7% (active) and -19.9% (active),13.4% (inactive) and 1.53% (active),5.16% (active) and 5.31% (active),19.2% (inactive) and 65.3% (inactive),21.1% (inactive) and 35.1% (inactive),42.8% (inactive),30.9% (inactive) and 69.6% (inactive),-7.94% (active),6.34% (active) and 22% (inactive),-43.9% (active) and 1.26% (active)
N#Cc1ccc([N+](=O)[O-])o1,91% (inactive),105% (inactive),106% (inactive),92.6% (inactive),108% (inactive),104% (inactive),104% (inactive),98.5% (inactive),102% (inactive),99.5% (inactive)
O=C(Nc1ccc(F)cc1)ON=C1CCCCC1,102% [100 µM] (inactive),111% [100 µM] (inactive),100% [100 µM] (inactive),92.2% [100 µM] (inactive),101% [100 µM] (inactive),97.9% [100 µM] (inactive),79.3% [100 µM] (inactive),95.2% [100 µM] (inactive),97.2% [100 µM] (inactive),95.3% [100 µM] (inactive)
O=C1OCc2cccc3cccc1c23,123% (inactive),88.2% (inactive),101% (inactive),77% (inactive),101% (inactive),95.7% (inactive),102% (inactive),83.5% (inactive),94.5% (inactive),92.6% (inactive)
O=[N+]([O-])c1ccc(N=Nc2ccc(O)cc2O)cc1,43.1% (inactive),58.8% (inactive),67.2% (inactive),58.5% (inactive),77.9% (inactive),55.5% (inactive),56% (inactive),13.8% (inactive),33.2% (inactive),36.7% (inactive)
Cn1c2c(c3ccccc31)CCN1C[C@@H]3CCCC[C@H]3C[C@@H]21,-2.5% (active),26.3% (inactive),32.7% (inactive),22.9% (inactive),32.2% (inactive),30.4% (inactive),18.9% (inactive),-5.89% (active),25.2% (inactive),31.3% (inactive)
CN(C)C(=O)SC1=C(c2c(Cl)cccc2Cl)C(=O)c2ccccc21,136% (inactive),0.799% (active),82.3% (inactive),-34.4% (active),-43.7% (active),-43.2% (active),-28.9% (active),115% (inactive),0.862% (active),-22.5% (active)
CC1=CC(O)C2CC1C2(C)C (stereo not drawn),92.8% (inactive),97.7% (inactive) and 104% (inactive),102% (inactive) and 108% (inactive),93.8% (inactive) and 73.6% (inactive),102% (inactive) and 98.1% (inactive),103% (inactive) and 118% (inactive),94.4% (inactive) and 85.8% (inactive),91% (inactive) and 92.7% (inactive),,91.9% (inactive) and 93.3% (inactive)
O=C1N[C@H]2[C@H](CS[C@H]2CCCCC(=O)N(CCP(c2ccccc2)c2ccccc2)CCP(c2ccccc2)c2ccccc2)N1,81.3% (inactive),75.3% (inactive),94.4% (inactive),77.3% (inactive),97.4% (inactive),95.7% (inactive),99.2% (inactive),94.2% (inactive),,82.8% (inactive)
Cc1ccc(NS(=O)(=O)c2ccc(C)cc2)cc1,101% (inactive) and 79.6% (inactive),96.3% (inactive),105% (inactive) and 99.8% (inactive),93% (inactive) and 79.3% (inactive),104% (inactive) and 91.5% (inactive),113% (inactive) and 96.6% (inactive),90.9% (inactive) and 96% (inactive),92.8% (inactive) and 93.4% (inactive),92.3% (inactive) and 97.2% (inactive),94% (inactive) and 98.5% (inactive)
O=C(O)C1C2CC3C(OC(=O)C31)C2Br (stereo not drawn),95.8% (inactive) and 105% (inactive),106% (inactive) and 95.6% (inactive),95.2% (inactive) and 103% (inactive),91.4% (inactive) and 97.2% (inactive),88.7% (inactive) and 100% (inactive),96% (inactive) and 100% (inactive),102% (inactive) and 101% (inactive),103% (inactive) and 64.4% (inactive),89.3% (inactive) and 107% (inactive),96.8% (inactive) and 106% (inactive)
CNc1ccc2c(c1)c1ccccc1n2C,103% (inactive),106% (inactive),102% (inactive),92.4% (inactive),97.9% (inactive),114% (inactive),98.9% (inactive),88.8% (inactive),109% (inactive),88.1% (inactive)
